Bioassay records as filed in PubChem.
The entries come from a sample that favours hits as a whole.
ST2 IL33 inh: blocks human ST2 binding to IL-33; Q01638; AlphaLISA ST2-Fc/biotin-IL-33 interaction, 1 h; inhibition, % for hits at 17 µM; 78,000 compounds, 2.3% hits; AID 1259354; in the data active = inhibition above about 30%
Target sequence (Q01638 whole entry, looked up): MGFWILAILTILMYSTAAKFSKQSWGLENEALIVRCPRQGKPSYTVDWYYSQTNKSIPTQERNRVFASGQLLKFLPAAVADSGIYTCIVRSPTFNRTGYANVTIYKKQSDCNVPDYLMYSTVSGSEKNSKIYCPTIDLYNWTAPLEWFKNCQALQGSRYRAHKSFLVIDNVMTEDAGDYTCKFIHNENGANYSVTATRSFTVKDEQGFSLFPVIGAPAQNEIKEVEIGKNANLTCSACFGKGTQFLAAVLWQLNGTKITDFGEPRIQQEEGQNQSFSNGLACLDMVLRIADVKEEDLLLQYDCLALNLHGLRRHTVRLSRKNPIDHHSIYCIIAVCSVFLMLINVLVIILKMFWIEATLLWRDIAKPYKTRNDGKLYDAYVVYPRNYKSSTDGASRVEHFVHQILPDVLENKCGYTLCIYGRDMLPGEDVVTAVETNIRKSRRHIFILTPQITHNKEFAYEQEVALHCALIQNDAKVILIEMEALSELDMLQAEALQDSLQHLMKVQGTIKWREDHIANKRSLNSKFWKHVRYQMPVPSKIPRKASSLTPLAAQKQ
An asterisk follows results filed as active; ! = not confirmed by another sample.

Screening Cc1ccc(Nc2cc(C)nc(N3CCN(S(=O)(=O)c4c(C)cc(C)cc4C)CC3)n2)cc1 returned ST2 IL33 inh inactive.
For COc1ccc(N2C(=O)CC(C(=O)NCCC3=CCCCC3)C2c2ccc(F)cc2)cc1 (centres undefined) the results were ST2 IL33 inh inactive.
`Cc1ccc(C)c(NC(=O)CC(=O)N(C)C(C)c2ccncn2)c1` (centres undefined) gave ST2 IL33 inh inactive.
Screening O=C(Nc1ccc(Cl)c(Cl)c1)c1cnc2n(c1=O)CCS2 returned ST2 IL33 inh 32%*.
Cc1ccc(C)c(N(CC(=O)N2CCOCC2)S(C)(=O)=O)c1 was read as ST2 IL33 inh inactive.
Screening NC(=O)c1oc2ccccc2c1NC(=O)c1ccco1 returned ST2 IL33 inh inactive.
`CCCCNC(=O)c1ccc(Cn2c(=O)c3cc(OC)c(OC)cc3n(CC(=O)NCCC)c2=O)cc1` gave ST2 IL33 inh inactive.
For CC(=O)n1c2ccccc2c2c1c1ccccc1n2C the results were ST2 IL33 inh inactive.
O=C(c1cc(O)c(O)c([N+](=O)[O-])c1)c1ccccc1F was read as ST2 IL33 inh inactive.
O=[N+]([O-])c1c(Nc2ccccc2)sc2ccccc12 was read as ST2 IL33 inh 37%*.
Cc1ccc(Nc2nnc(-c3ccc(C)c(S(=O)(=O)NCCO)c3)c3ccccc23)cc1 was read as ST2 IL33 inh inactive.
For O=C(NC[C@H]1O[C@@H](CO)[C@@H](O)[C@H]1N1CCN(c2ccc(F)cc2)CC1)c1cccs1 the results were ST2 IL33 inh 74%*.
`COc1ccc(-c2nc3s/c(=C\c4ccc(N(C)C)cc4)c(=O)n3n2)cc1` gave ST2 IL33 inh inactive.
For CNC(=O)c1cccc(CNC(=O)CC2C(=O)NCCN2Cc2ccccc2)c1 (centres undefined) the results were ST2 IL33 inh inactive.
For CN1CCC2(CCCN(C(=O)c3[nH]ncc3Cl)CC2)CC1 the results were ST2 IL33 inh inactive.
Screening CC(c1cccc(-c2coc3ccccc3c2=O)c1)N1CCCC1 (centres undefined) returned ST2 IL33 inh inactive.
`CC(C)N1CCn2nc(C(=O)N3CCC(Oc4ncccn4)CC3)cc2C1` gave ST2 IL33 inh inactive.
For O=C(c1cc2ccccn2n1)N1CCc2ccccc21 the results were ST2 IL33 inh inactive.
COc1ccc(C2C3C(=O)NC(=O)C3ON2c2ccc(Cl)cc2)cc1 (centres undefined) was read as ST2 IL33 inh 31%*.
`CCCCOc1ccc(/C=c2\sc3nc(-c4cccs4)nn3c2=O)cc1OC` gave ST2 IL33 inh inactive.
For Cn1ccnc1SCCNS(=O)(=O)NCc1ccccc1 the results were ST2 IL33 inh 31%*.
`O=C(CCCc1ccccc1)Nc1ccccc1-c1ccccc1` gave ST2 IL33 inh inactive.
Screening O=C1CCCC2=C1C(c1cccs1)c1c(nc(SCc3ccccc3)[nH]c1=O)N2 (centres undefined) returned ST2 IL33 inh inactive.
For Fc1cccc(CSc2nnnn2-c2ccc3c(c2)OCO3)c1 the results were ST2 IL33 inh inactive.
C=CCNC(=O)c1ccc2c(c1)NC(=O)CS2 was read as ST2 IL33 inh inactive.
CCCCOc1ccc(/C=c2\sc3nc(-c4cccnc4)nn3c2=O)cc1OC was read as ST2 IL33 inh inactive.
CN1CCCN(Cc2ccc3c(c2)OCO3)CC1 was read as ST2 IL33 inh inactive.
Cn1c(=O)c2cc(S(=O)(=O)N3CCCCC3)ccc2n(C)c1=O was read as ST2 IL33 inh inactive.
Screening Cc1ccc(S(=O)(=O)ON=C2C=CC(=O)C=C2)cc1 returned ST2 IL33 inh 47%*.
Screening C=CCOc1nc2c(c(=O)n(Cc3ccc(Br)cc3)c(=O)n2C)n1C returned ST2 IL33 inh 39%*.
For O=C1NC(=Nc2ccccc2Cl)S/C1=C/c1cccnc1 the results were ST2 IL33 inh inactive.
Screening COc1cccc(C2C(C#N)=C(N)Oc3c2c(=O)n(C)c(=O)n3C)c1 (centres undefined) returned ST2 IL33 inh inactive.
Screening CCOc1ccc(CC(=O)Nc2ccc(Br)cc2)cc1OCC returned ST2 IL33 inh inactive.
FC(F)(F)c1ccc2nnc(-c3ccc(Cl)cc3Cl)n2c1 was read as ST2 IL33 inh inactive.
O=C1CCc2cc(S(=O)(=O)N(CCc3ccccc3)Cc3ccccc3)ccc2N1 was read as ST2 IL33 inh inactive.
COC(=O)C1=C(N)OC2=C(C(=O)CC(c3ccccc3)C2)C1c1cc(OC)ccc1OC (centres undefined) was read as ST2 IL33 inh inactive.
For OC1(c2ccccc2)CCN(c2nccc(CCC(F)(F)F)n2)C1 (centres undefined) the results were ST2 IL33 inh inactive.
`CCOc1ccc(N2C(=O)Nc3ccccc3C2(O)C(=O)NC2CC2)cc1` (centres undefined) gave ST2 IL33 inh inactive.
Screening COc1ccc(OC)c2sc(N3CCOCC3)nc12 returned ST2 IL33 inh inactive.
`COc1ccc(/C=C2\SC(c3ccc(C)cc3)=NC2=O)cc1OC` gave ST2 IL33 inh 30%*.
O=c1[nH]c(SCc2nc3ccc([N+](=O)[O-])cc3[nH]2)nc2ccccc12 was read as ST2 IL33 inh inactive.
